# Species on record: Homo sapiens
# Assay: To identify inhibition of the IFN signalling (Jak-Stat) pathway via expression of an eGFP reporter gene under the control of an IFN-stimulated response element (ISRE) containing MxA promoter.
# Assay type: functional
# Parameters: scale not given: direction of the effect not stated beside the values
# Settings: 30 µM
row,Compound,Percent Effect
1,COCCN1CC[C@@H]2O[C@@H](COCC(=O)N3CCCC3)CC[C@@H]21,-31.2%
2,O=C(c1ccc[nH]1)N1CCCC(c2cc(C(F)(F)F)[nH]n2)C1 (stereo unspecified),35.6%
3,O=C(c1coc(COc2cccc(F)c2)n1)N1CC[C@H](O)[C@@H](O)C1,7.51%
4,Cc1nnc2n1CCN(CCOc1ccccc1)C2,0.176%
5,c1ccc(OCCN2CCCC(c3noc(C4CC4)n3)C2)cc1 (stereo unspecified),6.37%
6,Cn1ccc(CN2CCC(OCCc3ccccc3)CC2)cc1=O,29.9%
7,COC1COC2(CCN(Cc3ccccc3Cl)CC2)C1 (stereo unspecified),20.8%
8,COc1cccc(S(=O)(=O)N2CCn3cnc(COCC4CC4)c3C2)c1,7.62%
9,Cc1ncsc1C(=O)N(C)CCc1ccncc1,16.7%
10,Cc1cc(C)n(C2CCCN(C(=O)Cc3csc(C)n3)C2)n1 (stereo unspecified),-6.53%
11,O=C(NCCNc1cnccn1)N1CCN(Cc2cccnc2)CC1,10.6%
12,Cc1cc(NC(=O)NCC(C)O)n(C)n1 (stereo unspecified),-5.12%
13,CCc1nccn1C1CCCN(C(=O)c2cnn(C)c2C2CC2)C1 (stereo unspecified),23.9%
14,CCOCC(O)CN1CCN(C(=O)c2cccnc2OC)CC1 (stereo unspecified),5.16%
15,O=C(CN1CCc2cncnc2C1)NCCOc1ccccc1,0.604%
16,Cc1nc(N2CCCCC2)ncc1C(=O)N1CC(C)(C)[C@@](C)(O)C1,7.42%
17,c1cncc(-c2nccc(CN3CCCC3)n2)c1,-2.71%
18,O=C(NC1CCCC1)N1CCCC(c2nccn2Cc2ccncc2)C1 (stereo unspecified),-38.2%
19,Cc1cc(CN2CCOC(CN(C)c3cccnn3)C2)no1 (stereo unspecified),1.91%
20,Cn1cc(CNCCn2cccn2)c(-c2cccnc2)n1,-1.72%
21,O=C1NC2(CCN(C(=O)c3ccccc3)CC2)CC1c1cccnc1 (stereo unspecified),-28.6%

# From ChEMBL document CHEMBL3988442, “University of Dundee, Small-Polar-MMV Screening Library” (2021)
